The values that follow come from PubChem BioAssay (NCATS).

Structures are written as SMILES. Records with an inconclusive call do not appear. Active and inactive are the calls of the source. Calls come from the whole dose curve; as a rule, active = well fitted cell-killing curve with a large enough effect; inconclusive = small, poorly fitted or top-dose-only effect; inactive = flat fitted curve, though single readings scatter.
Potency is the fitted concentration of half-maximal effect.

The test in a line: Cell Viability - LYMP2-019 (AID 973).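 For activity change, negative = cytotoxicity: 0% = DMSO alone and full effect = 92 µM tetraoctylammonium bromide.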 Note: nearly all actives have a fitted effect of over 55% in size. Particulars: LYMP2-019 lymphoblastoid cell line viability; series mostly up to 92.2 µM; activity change, negative = cytotoxicity: at the top concentration. An excerpt:
NIH Chemical Genomics Center [NCGC]
NIH Molecular Libraries Screening Centers Network [MLSCN]
National Institutes of Environmental Health Sciences [NIEHS]
National Toxicology Program [NTP]
We have developed a 1536-well cell-based assay for quantitative high throughput screening (qHTS) against a number of cell lines to determine in vitro cytotoxicity of small molecules. This particular assay uses a human lymphoblastoid cell line (LYMP2-019) purchased from Coriell Institute for Medical Research.
NCGC Assay Protocol Summary:
The CellTiter-Glo luminescent cell viability assay (Promega) is a homogeneous method to measure the number of viable cells in culture. The end point readout of this assay is based on quantitation of intracellular ATP, an indicator of metabolic activity, using the luciferase reaction. Luciferase catalyzes the oxidation of beetle Luciferin to oxyluciferin and light in the presence of ATP. The luminescent signal is proportional to amount of ATP present.
Using the CellTiter-Glo luminescent cell viability assay, the amount of cellular ATP was measured in the lymphoblastoid cell line with complete culture medium following compound treatment for 24 hours. The assay was performed in opaque white Kalypsys 1536-well plates. In the screen, tetraoctylammonium bromide was used as positive control. Library compounds were measured for their ability to cause acute toxicity in the cell line, as reflected by a decrease in intracellular ATP levels, in a concentration-dependent manner. […] AC50 values were determined from concentration-response data modeled with the standard Hill equation.
qHTS protocol for CellTiter Glo lymphoblastoid cellular assay
[Step] [Parameter] [Value] [Description]
1. Reagent; 5 uL; 2500 lymphoblastoid cells/well
2. Time; 5 hr; 37 C incubation
4. Controls; 23 nL; Tetraoctylammonium bromide 6.4pM to 92 uM
5. Time; 24 hr; 37 C incubation
6. Reagent; 5 uL; CellTiter Glo reagent
7. Time; 30 min; Room Temperature
8. Detection; Luminescence; Viewlux plate reader
Keywords: cell viability, cytotoxicity, lymphoblastoid cell line, luminescence, NTPHTS, NTPHTS_NCGC, NIEHS, DSSTox, MLSMR, MLSCN, NIH Roadmap, qHTS, NCGC
For `Cc1cc(NS(=O)(=O)c2ccc(N)cc2)no1`, the “activity change, negative = cytotoxicity” value is -4.25% (inactive).
As for `CN(C)c1ccc(C(=C2C=CC(=[N+](C)C)C=C2)c2ccc(N(C)C)cc2)cc1`, the Potency was 3.16 µM (active).
As for `Cc1noc(NS(=O)(=O)c2ccc(N)cc2)c1C`, the “activity change, negative = cytotoxicity” value is -10.5% (inactive).
With `CC[C@H](C)C(=O)O[C@H]1C[C@@H](C)C=C2C=C[C@H](C)[C@H](CC[C@@H]3C[C@@H](O)CC(=O)O3)[C@H]21`, the “activity change, negative = cytotoxicity” value is -17% (inactive).
On the same count and under the same terms, the same measure for `O=C(O)c1cc(=O)[nH]c(=O)[nH]1`: -4.04% (inactive); for `Cc1ccnc2c1NC(=O)c1cccnc1N2C1CC1`: -12.1% (inactive); for `CC1=NN(c2ccccc2)C(=O)C1`: -21.8% (inactive).
Take `CCc1cc(C(N)=S)ccn1`: the “activity change, negative = cytotoxicity” value is -3.34% (inactive).
Turning to `NNC(=O)c1ccncc1`, the “activity change, negative = cytotoxicity” value is -5.14% (inactive).
As for `C[C@]12C=CC(=O)C=C1CC[C@@H]1[C@@H]2C(=O)C[C@@]2(C)[C@H]1CC[C@]2(O)C(=O)CO`, the “activity change, negative = cytotoxicity” value is -12.2% (inactive).
Turning to `Cc1ncc([N+](=O)[O-])n1CCO`, the “activity change, negative = cytotoxicity” value was -1.73% (inactive).
Same read-out and setting: for `Cc1nnc(NS(=O)(=O)c2ccc(N)cc2)s1` the value was -6.82% (inactive).
On the same count and under the same terms, for `O=C(N[C@H](CO)[C@H](O)c1ccc([N+](=O)[O-])cc1)C(Cl)Cl` the value was -1.91% (inactive).
